The values below come from PubChem BioAssay (EPA / NIEHS).

What is called AC50 is the concentration at which the activity in the assay is half-maximal.

Structures are written as SMILES. Results filed as inconclusive are left out. More than one record can exist for a structure, and the calls need not agree. Activity calls are given as the source filed them. The calls were made as follows, unless noted: active = hit-call score of the fitted dose curve at least 0.9, where 1 is the maximum; inactive = score below 0.9.

A short description of assay [1]: ATG_TCF_b_cat_CIS: Attagene CIS-FACTORIAL HepG2 Assay for human T-Cell-Factor with beta-catenin (TCF/b-cat) (AID 2282965). The note with it: HepG2 TCF/beta-catenin cis-reporter transcription, actives raise or lower the signal. In short, it runs like this: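 HepG2 cells transiently transfected with multiple cis-promoter-regulated reporter transcription units, so endogenous transcription factor activity is measured. Reporter mRNA read 24 hours after dosing by RT-PCR, fluorescent labelling and capillary electrophoresis; bidirectional fitting against DMSO.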

Assay [2] is described as follows: ATG_TAL_CIS: Attagene CIS-FACTORIAL HepG2 Assay for human TAL Basal Promoter (AID 2282966).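 Also: background control endpoint measuring basal TAL promoter reporter mRNA not a specific factor.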 The note with it: HepG2 Attagene cis-factorial TAL promoter reporter; actives raise or lower the signal. In short, it runs like this: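 Basal-promoter background-control endpoint from a multiplexed HepG2 reporter panel. Cells were exposed 24 h, then reporter mRNA was read by RT-PCR/CE fluorescence and fitted in both directions relative to DMSO.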

Assay [3] in a line: ATG_TGFb_CIS: Attagene CIS-FACTORIAL HepG2 Assay for human Transforming Growth Factor (TGF) (AID 2282967). The note with it: HepG2 Attagene CIS TGFb reporter, mRNA transcription; actives raise or lower the signal. In short, it runs like this:
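Liver HepG2 line, cis-factorial reporter panel, 24 h dosing. Quantitation: RT-PCR products labeled with 6-FAM, cut with HpaI, resolved by capillary electrophoresis; DMSO-referenced bidirectional analysis.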

Assay [4] in a line: ATG_VDRE_CIS: Attagene CIS-FACTORIAL HepG2 Assay for human Vitamin D Receptor Element (VDRE) (AID 2282968). The note with it: HepG2 VDRE cis-reporter transcription, actives raise or lower the signal. In short, it runs like this:
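Transfected HepG2 reporter cells, chemical treatment 24 h. RNA isolated, cDNA amplified with reporter-specific primers, products analysed by capillary electrophoresis. Endpoint fitted in both directions versus DMSO.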

Assay [5] addresses Estrogen receptor (Homo sapiens) (UniProt P03372). The experiment in a line: ATG_ERa_TRANS: Attagene TRANS-FACTORIAL HepG2 Assay for human Estrogen Receptor alpha (ERa) (AID 2282970; active = hit-call score of the fitted dose curve at least 0.9, where 1 is the maximum). The note with it: HepG2 Attagene TRANS ERa GAL4 reporter, mRNA. In short, it runs like this: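 Gal4-fusion ERa transactivation, measured as reporter transcript level in transiently transfected HepG2 cells. Exposure 24 h; RT-PCR plus capillary electrophoresis with fluorescence detection.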

In assay [6] the target is Steroid hormone receptor ERR1 (Homo sapiens) (UniProt P11474). The experiment in a line: ATG_ERRa_TRANS: Attagene TRANS-FACTORIAL HepG2 Assay for human Estrogen-Related Receptor alpha (ERRa) (AID 2282971; active = hit-call score of the fitted dose curve at least 0.9, where 1 is the maximum). The note with it: HepG2 Attagene TRANS reporter, ERRa transactivation. In short, it runs like this:
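HepG2 cells transiently transfected with GAL4-UAS reporter units and chimeric NR-Gal4 constructs; after 24 hour compound incubation, reporter mRNA quantified by RT-PCR, fluorescent labelling and capillary electrophoresis, gain of signal versus DMSO.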

The target of assay [7] is X-box-binding protein 1 (Homo sapiens) (UniProt P17861). In words: ATG_Xbp1_CIS: Attagene CIS-FACTORIAL HepG2 Assay for human X-box Binding Protein 1 (XBP1) (AID 2282972). The note with it: HepG2 XBP1 cis-element reporter, Attagene multiplex; actives raise or lower the signal. In short, it runs like this: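 Human hepatoma HepG2, cis-element reporter system, 24 h treatment; mRNA quantified by RT-PCR/CE fluorescence; fit relative to DMSO.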

The nature of assay [8]: ATG_M_19_TRANS: Attagene TRANS-FACTORIAL HepG2 Assay for M19 Transcription Factor (Internal Marker) (AID 2282974; active = hit-call score of the fitted dose curve at least 0.9, where 1 is the maximum). The note with it: HepG2 Attagene TRANS-FACTORIAL M19 internal marker reporter. In short, it runs like this: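 Background-control readout: after 24 h chemical exposure of transfected HepG2 carrying GAL4-driven reporter units, RNA was reverse-transcribed, amplified, fluorescently labeled and sized by capillary electrophoresis; gain-of-signal fit against DMSO.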

Assay [9] is described as follows: ATG_GAL4_TRANS: Attagene TRANS-FACTORIAL HepG2 Assay for GAL4 (Internal Marker) (AID 2282976; active = hit-call score of the fitted dose curve at least 0.9, where 1 is the maximum). The note with it: HepG2 Attagene TRANS GAL4 internal marker reporter. In short, it runs like this: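 Background-control readout: GAL4-UAS reporter transcript in transiently transfected HepG2 cells after 24 h compound exposure. Measured by RT-PCR, 6-FAM primer extension, HpaI digest and capillary electrophoresis; gain-of-signal fit versus DMSO.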

Assay [10] concerns the target Nuclear receptor subfamily 1 group I member 3 (Homo sapiens) (UniProt Q14994). In words: ATG_CAR_TRANS: Attagene TRANS-FACTORIAL HepG2 Assay for human Constitutive Androstane Receptor (CAR) (AID 2282969; active = hit-call score of the fitted dose curve at least 0.9, where 1 is the maximum;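 also: activators raise reporter mRNA above DMSO so AC50 marks induction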). The note with it: HepG2 Attagene TRANS-FACTORIAL CAR reporter. In short, it runs like this: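 Steps: transient transfection of HepG2 with multiple GAL4-UAS reporter units; 24 h compound incubation; RNA isolation, RT-PCR, 6-FAM primer extension, HpaI digest; capillary electrophoresis. Gain-of-signal relative to DMSO negative control.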

Chain of X-box-binding protein 1 (Homo sapiens) (P17861 whole entry, looked up): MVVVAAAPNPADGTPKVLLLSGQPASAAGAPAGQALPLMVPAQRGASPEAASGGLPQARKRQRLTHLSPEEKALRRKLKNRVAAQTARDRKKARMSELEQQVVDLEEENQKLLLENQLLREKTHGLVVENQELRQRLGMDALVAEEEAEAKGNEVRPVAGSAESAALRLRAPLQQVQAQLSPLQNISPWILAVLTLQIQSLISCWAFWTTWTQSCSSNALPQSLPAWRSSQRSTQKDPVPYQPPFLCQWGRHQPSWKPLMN
Chain of Nuclear receptor subfamily 1 group I member 3 (Homo sapiens) (Q14994 whole entry, looked up, the tested form may be a part): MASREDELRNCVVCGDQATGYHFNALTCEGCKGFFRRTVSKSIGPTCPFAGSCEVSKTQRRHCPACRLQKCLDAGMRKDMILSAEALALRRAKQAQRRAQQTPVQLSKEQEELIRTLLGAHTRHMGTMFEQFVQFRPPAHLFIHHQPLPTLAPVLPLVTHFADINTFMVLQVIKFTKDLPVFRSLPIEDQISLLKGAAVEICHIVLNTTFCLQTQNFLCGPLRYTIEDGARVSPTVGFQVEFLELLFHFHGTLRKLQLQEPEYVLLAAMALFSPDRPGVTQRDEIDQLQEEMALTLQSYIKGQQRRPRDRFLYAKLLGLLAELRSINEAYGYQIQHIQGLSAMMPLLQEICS
Chain of Steroid hormone receptor ERR1 (Homo sapiens) (P11474 whole entry, looked up, the tested form may be a part): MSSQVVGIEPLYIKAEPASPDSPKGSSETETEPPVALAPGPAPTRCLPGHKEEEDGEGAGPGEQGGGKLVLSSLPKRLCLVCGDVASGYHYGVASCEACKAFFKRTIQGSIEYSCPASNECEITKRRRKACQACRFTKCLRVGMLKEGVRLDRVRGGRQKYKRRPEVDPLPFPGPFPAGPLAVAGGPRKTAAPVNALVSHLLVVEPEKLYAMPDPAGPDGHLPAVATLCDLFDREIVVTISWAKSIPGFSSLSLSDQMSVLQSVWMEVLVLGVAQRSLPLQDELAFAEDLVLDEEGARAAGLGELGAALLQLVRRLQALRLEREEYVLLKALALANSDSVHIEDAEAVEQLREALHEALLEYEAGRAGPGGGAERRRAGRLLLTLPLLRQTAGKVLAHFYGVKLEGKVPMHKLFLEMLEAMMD
Chain of Estrogen receptor (Homo sapiens) (P03372 whole entry, looked up, the tested form may be a part): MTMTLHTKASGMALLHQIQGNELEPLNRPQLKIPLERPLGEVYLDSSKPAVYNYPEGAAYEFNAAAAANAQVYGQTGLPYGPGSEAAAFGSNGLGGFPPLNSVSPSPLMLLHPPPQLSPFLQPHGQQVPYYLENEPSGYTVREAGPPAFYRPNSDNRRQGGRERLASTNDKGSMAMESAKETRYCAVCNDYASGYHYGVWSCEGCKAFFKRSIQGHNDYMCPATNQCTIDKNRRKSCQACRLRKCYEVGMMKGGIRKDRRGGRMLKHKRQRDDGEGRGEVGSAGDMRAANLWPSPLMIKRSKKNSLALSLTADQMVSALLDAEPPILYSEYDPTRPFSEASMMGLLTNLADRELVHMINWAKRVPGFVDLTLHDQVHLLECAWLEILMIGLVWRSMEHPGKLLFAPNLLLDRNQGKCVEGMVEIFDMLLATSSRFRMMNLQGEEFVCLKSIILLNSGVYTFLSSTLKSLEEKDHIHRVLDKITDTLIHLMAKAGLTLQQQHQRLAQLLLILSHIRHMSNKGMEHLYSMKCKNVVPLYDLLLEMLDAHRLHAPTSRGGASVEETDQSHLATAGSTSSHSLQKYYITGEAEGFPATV

With `O=S(=O)(OCC(F)F)C(F)(F)F`, the compound was called inactive in assay [1], in assay [2], in assay [3], in [4], in assay [5] and in assay [6]. Also, the compound was classed as inactive in [7], in assay [8] and in assay [9].

With `CC(C)=CCCC(C)CCOC(=O)C(C)C` (stereo not drawn), the result in [1], in assay [2], in assay [3], in assay [4], in [10] and in assay [5] was inactive. In addition, the result in assay [7], in [8] and in assay [9] was inactive.

As for `CCCCCCOC(=O)c1ccccc1O`, the call in assay [1], in assay [2], in assay [3], in [4], in assay [10] and in assay [7] was inactive. Moreover, in assay [8], the result was inactive. In addition, the AC50 in assay [5] is 92.5 µM (active).

Regarding `CCCCCCS`, the AC50 in assay [1] was 68.8 µM (active). Moreover, the compound was classed as inactive in [2], in assay [3], in assay [4], in assay [10], in assay [5] and in [7]. In assay [9], the compound was called inactive.

In the case of `O=C(O)C(F)(OC(F)(F)C(F)(OC(F)(F)C(F)(OC(F)(F)C(F)(F)C(F)(F)F)C(F)(F)F)C(F)(F)F)C(F)(F)F` (stereo not drawn), the compound was classed as inactive in assay [1], in [2], in [3], in assay [4], in assay [10] and in assay [5]. The compound was classed as inactive in [7] and in assay [8].

Turning to `OC[C@@H](O)[C@@H](O)[C@H](O)[C@@H](O)CO`, the compound was called inactive in [1], in [2], in assay [3], in assay [4], in [6] and in assay [7]. The compound was classed as inactive in [8] and in assay [9]. Also, in assay [5], the AC50 was 26.2 µM (active).

For `FC1CC(F)(F)C(F)(F)C1(F)F` (stereo not drawn), the call in assay [1], in assay [2], in [3], in assay [4], in assay [10] and in assay [5] was inactive. In addition, the call in [7], in assay [8] and in assay [9] was inactive.

For the compound `CCO[Si](CCC(F)(F)C(F)(F)C(F)(F)C(F)(F)C(F)(F)C(F)(F)F)(OCC)OCC`, the call in assay [1], in assay [2], in [3], in assay [4], in assay [5] and in assay [6] was inactive. Besides, the compound was classed as inactive in [7] and in assay [9].

For the compound `O=C(O)C(F)(F)C(F)(F)C(F)(F)C(F)(F)C(F)(F)C(F)(F)C(F)(F)C(F)(F)C(F)(F)C(F)(F)C(F)(F)C(F)(F)F`, the AC50 in assay [1] is 100 µM (active); in assay [3] it was 65.5 µM (active). In addition, the call in assay [2], in assay [4], in assay [10], in [5], in [7] and in assay [8] was inactive. Further, the outcome in assay [9] was inactive.

Take `CO[Si](OC)(c1ccccc1)c1ccccc1`: the compound was called inactive in [1], in assay [2], in assay [3], in assay [4], in assay [10] and in assay [5]. The result in assay [7], in assay [8] and in assay [9] was inactive.

Turning to `Cc1ccc(S(=O)(=O)OCC(F)(F)C(F)(F)C(F)(F)C(F)(F)C(F)(F)C(F)F)cc1`, the compound was called inactive in assay [1], in [2], in assay [3], in [4], in [10] and in assay [5]. Also, the outcome in assay [7] and in assay [9] was inactive.

For `C1COCCN1`, the result in assay [1], in assay [2], in assay [3], in [4], in assay [10] and in [5] was inactive. Also, the compound was classed as inactive in [7], in assay [8] and in [9].

`CCN(CC)c1ccc2c(C)cc(=O)oc2c1`: the compound was classed as inactive in [1], in [2], in assay [3], in [10], in assay [7] and in assay [8]. The concentration at half-maximal activity (AC50) in assay [4] is 9.28 µM (active); in assay [5], 25.4 µM (active).

`C=CC/C=C/C/C=C/C/C=C/C`: the call in assay [1], in assay [2], in assay [4], in [10], in assay [5] and in assay [6] was inactive. Also, the compound was classed as inactive in assay [7].

Turning to `CCCCOCCOCCOC(=O)CCCCC(=O)OCCOCCOCCCC`, the call in assay [1], in assay [2], in assay [3], in [4], in [10] and in assay [5] was inactive. Moreover, the result in assay [7] and in [9] was inactive.

In the case of `O=S(=O)(O)c1ccc2ccccc2c1`, the result in assay [1], in [2], in assay [4], in assay [5], in assay [7] and in [8] was inactive. In addition, the outcome in assay [9] was inactive. Besides, the AC50 in assay [4] is 29.3 µM (active).

As to `Nc1ccc([N+](=O)[O-])cc1O`, the outcome in assay [1], in assay [2], in assay [3], in assay [4], in assay [10] and in assay [5] was inactive. Besides, the compound was classed as inactive in [7], in assay [8] and in assay [9].
